# “And” between values parts separate entries of the source, which are not always exact repeats. Equal values may be shown once. Results filed as inconclusive are left out. A structure can be active in one record and inactive in another. The source made the active and inactive calls. The calls were made as follows: active = hit-call score of the fitted dose curve at least 0.9, where 1 is the maximum; inconclusive = response in the unintended direction; inactive = score below 0.9.
# Target: Retinoic acid receptor RXR-alpha (Homo sapiens) (UniProt P19793)
# Experiment: OT_NURR1_NURR1RXRa_1440: Odyssey Thera (OT) 24-hour HEK293T Protein Complementation Assay for Nurr1/retinoid X receptor (RXR) (AID 2283386)
# Description: OT_NURR1_NURR1RXRa_1440 is a cell-based assay that uses HEK293T, a human kidney cell line, with measurements taken at 24 hours after chemical dosing in a 384-well plate.OT_NURR1_NURR1RXRa_1440 is one of one assay component(s) measured or calculated from the OT_NURR1_NURR1RXRa_1440 assay. It is designed to make measurements of protein fragment complementation, a form of binding reporter, as detected with fluorescence intensity signals by Protein-fragment Complementation technology.Data from the assay component OT_NURR1_NURR1RXRa_1440 was analyzed into 1 assay endpoint. This assay endpoint, OT_NURR1_NURR1RXRa_1440, was analyzed in the positive analysis fitting direction relative to DMSO as the negative control and baseline of activity. Using a type of binding reporter, measures of receptor for gain-of-signal activity can be used to understand the binding at the pathway-level as they relate to the gene RXRA. Furthermore, this assay endpoint can be referred to as a primary readout, because the performed assay has only produced 1 assay endpoint. To generalize the intended target to other relatable targets, this assay endpoint is annotated to the nuclear receptor intended target family, where the subfamily is non-steroidal.
# Protein-fragment complementation assay, or PCA, is a method for the identification and quantification of protein-protein interactions. In the PCA, the proteins of interest ("bait" and "prey") are each covalently linked to fragments of a third protein (e.g. DHFR, which acts as a "reporter"). Interaction between the bait and the prey proteins brings the fragments of the reporter protein in close proximity to allow them to form a functional reporter protein whose activity can be measured.
# Sequence of Retinoic acid receptor RXR-alpha (Homo sapiens) (P19793 whole entry, looked up): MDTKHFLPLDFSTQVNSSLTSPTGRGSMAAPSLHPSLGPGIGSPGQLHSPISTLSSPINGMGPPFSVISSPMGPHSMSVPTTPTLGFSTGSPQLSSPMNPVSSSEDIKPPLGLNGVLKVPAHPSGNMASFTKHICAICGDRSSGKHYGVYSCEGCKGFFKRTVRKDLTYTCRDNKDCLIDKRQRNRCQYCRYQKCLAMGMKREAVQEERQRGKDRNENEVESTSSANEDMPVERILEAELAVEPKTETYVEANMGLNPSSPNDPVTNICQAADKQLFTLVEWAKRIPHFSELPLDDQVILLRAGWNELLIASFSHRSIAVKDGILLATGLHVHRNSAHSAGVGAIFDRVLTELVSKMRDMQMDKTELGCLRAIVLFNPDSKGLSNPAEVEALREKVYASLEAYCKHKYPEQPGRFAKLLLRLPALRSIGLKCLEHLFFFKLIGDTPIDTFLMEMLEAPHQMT
Compound,outcome,AC50
Oc1ccc(C(c2ccc(O)cc2)(C(F)(F)F)C(F)(F)F)cc1,inactive,–
Cc1cc2c3c(c1)C(c1ccccc1)=N[C@@H](NC(=O)c1ccncc1)C(=O)N3CC2,inactive,33.6 µM (active)
O=S(=O)(O)C(F)(F)C(F)(F)C(F)(F)C(F)(F)C(F)(F)C(F)(F)F,inactive,–
Cc1ccccc1CO[C@@H]1C[C@@]2(C(C)C)CC[C@]1(C)O2,inactive,–
Cc1ccccc1[N+](=O)[O-],inactive,–
O=C(N[C@H]1CN2CCC1CC2)c1cc2ccoc2cn1,inactive,–
ClC1=C(Cl)[C@]2(Cl)[C@@H]3[C@@H](Cl)[C@H]4O[C@H]4[C@@H]3C1(Cl)C2(Cl)Cl,inactive,86 µM (active)
CCCN(CCC)N=O,inactive,–
c1ccc(-c2ccccc2)cc1,inactive,–
CCC(C)(CC)c1cc(NC(=O)c2c(OC)cccc2OC)on1,inactive,–
Nc1ccc(-c2ccc(N)cc2)cc1,inactive,–
CN(C)CCO,inactive,–
O=C(NC(=O)c1c(F)cccc1F)Nc1cc(Cl)c(OC(F)(F)C(F)F)c(Cl)c1,inactive,–
O=C(O)C(F)(F)C(F)(F)C(F)(F)C(F)(F)C(F)(F)F,inactive,–
CN(C)c1nc(=O)n(C2CCCCC2)c(=O)n1C,inactive,–
CCC(=O)O[C@H]1CC[C@H]2[C@@H]3CCC4=CC(=O)CC[C@]4(C)[C@H]3CC[C@]12C,inactive,73.3 µM (active) and 73.7 µM (active) and 78.4 µM (active)
OCC(O)CO,inactive,–

Compound,outcome,AC50
O=NN(c1ccccc1)c1ccccc1,inactive,–
COS(=O)(=O)OC,inactive,–
NS(=O)(=O)C(F)(F)C(F)(F)C(F)(F)C(F)(F)C(F)(F)C(F)(F)C(F)(F)C(F)(F)F,inactive,–
CCC(C)c1cc([N+](=O)[O-])cc([N+](=O)[O-])c1O (stereo not given),inactive,–
ClC1=C(Cl)[C@]2(Cl)[C@@H]3[C@H]4C[C@H]([C@@H]5O[C@H]45)[C@@H]3[C@@]1(Cl)C2(Cl)Cl,inactive,–
CCOP(=S)(OCC)SCSC(C)(C)C,inactive,–
CCCCCCCCOC(=O)c1ccccc1C(=O)OCCCCCCCC,inactive,–
Clc1ccc(C(c2ccccc2Cl)C(Cl)(Cl)Cl)cc1 (stereo not given),inactive,59.9 µM (active)
ClC1=C(Cl)[C@]2(Cl)[C@@H]3[C@@H]4C[C@@H]([C@H]5O[C@@H]45)[C@@H]3[C@@]1(Cl)C2(Cl)Cl,inactive,–
O=C(O)C(F)(F)C(F)(F)C(F)(F)C(F)(F)C(F)(F)C(F)(F)C(F)(F)C(F)(F)C(F)(F)F,inactive,–
CC(C)(O)C(=O)Nc1ccc([N+](=O)[O-])c(C(F)(F)F)c1,inactive,–
COc1ccc(O)c(C(C)(C)C)c1,inactive,–
CO/C=C(/C(=O)OC)c1ccccc1COc1cccc(C(F)(F)F)n1,inactive,–
CCC(C)(c1ccc(O)cc1)c1ccc(O)cc1,inactive,92.5 µM (active) and 87.7 µM (active)
ClC(Cl)=C(c1ccc(Cl)cc1)c1ccc(Cl)cc1,inactive,79.2 µM (active) and 79.5 µM (active) and 80 µM (active)
Cc1cc(-c2ccc(N)c(C)c2)ccc1N,inactive,–
C=CC(N)=O,inactive,–

# From PubChem BioAssay (EPA / NIEHS)
